Bioassay records deposited in PubChem by National Center for Advancing Translational Sciences (NCATS).
Shown are actives, neighbours in structure and some others; about 11% of the full set was active somewhere.
PNC assembly inh = High Content Assay for Compounds that inhibit the Assembly of the Perinucleolar Compartment | PC3M PTB-GFP, PNC prevalence imaging, 16 h; stronger effect = lower value | activity change (PNC), negative = inhibition, % at 10 µM | 140,000 tested, 3.1% active | AID 2417, 2010;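 active = readout at or below -70, meaning at least 70% loss of cells showing the perinucleolar compartment, a nuclear body marking cancer cells; inconclusive = readout between -30 and a set limit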;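 note: plate controls were DMSO wells for no effect and camptothecin positive control wells for full effect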
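Compounds are pinned in duplicate onto adhered PC3M cells stably expressing GFP-tagged PTB and incubated 16 h at 37 C. Cells are then fixed, nuclei stained with Hoechst, and PNC-positive cells counted.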
ALDH1A1 block = qHTS Assay for Inhibitors of Aldehyde Dehydrogenase 1 (ALDH1A1); Aldehyde dehydrogenase 1A1 (Homo sapiens), P00352; Purified ALDH1A1, NADH fluorescence, propionaldehyde substrate; Potency, µM (top dose mostly 75.3 µM), inactives show at the highest dose activity, negative = inhibition, hits mostly inhibitors; 220,000 tested, 7.3% active; AID 1030, 2008;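 note: potency is the fitted concentration of half-maximal effect; plate controls were no enzyme wells and a reference inhibitor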
HPGD inh = qHTS Assay for Inhibitors of HPGD (15-Hydroxyprostaglandin Dehydrogenase) | 15-hydroxyprostaglandin dehydrogenase [NAD(+)] (Homo sapiens), P15428 | purified HPGD, NADH fluorescence kinetic, PGE2 substrate | Potency, µM, without a hit: at the top dose activity change, negative = inhibition, hits mostly inhibitors | 150,000 tested, 4.3% active | AID 894, 2007; note: potency is the fitted concentration of half-maximal effect
Target sequence (P15428 whole entry, looked up): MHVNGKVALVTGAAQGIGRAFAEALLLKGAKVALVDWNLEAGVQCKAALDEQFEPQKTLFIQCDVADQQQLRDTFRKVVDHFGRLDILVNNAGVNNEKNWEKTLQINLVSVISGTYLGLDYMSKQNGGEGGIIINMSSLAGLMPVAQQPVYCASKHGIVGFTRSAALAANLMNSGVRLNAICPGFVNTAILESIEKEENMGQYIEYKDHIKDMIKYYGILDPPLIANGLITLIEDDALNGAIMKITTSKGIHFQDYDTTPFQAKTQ
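20 nM HPGD preincubated 15 min at room temperature with compound in 50 mM Tris-HCl pH 8, 0.01% Tween 20. Started with 1 mM NAD+ and 30 uM prostaglandin E2; NADH fluorescence (360/450 nm) read 5 times over 30-s intervals, last minus first.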
An asterisk follows results filed as active; ? = inconclusive; · = no result shown; [ ] = dose if it differs, or a comment. Unless noted, calls come from the whole dose curve; as a rule, active = well fitted inhibition curve with a large enough effect (not every such curve was filed as active); inconclusive = small, poorly fitted or top-dose-only effect, or another doubt; inactive = no such curve, though single readings can be large or run the other way. Unless noted, % is set by controls: 0 for no effect and ±100 for the full control effect.

SMILES | PNC assembly inh | ALDH1A1 block | HPGD inh
C=C1c2c(Cl)ccc(O)c2C(O)=C2C(=O)[C@@]3(O)C(O)=C(C(N)=O)C(=O)[C@@H](N(C)C)[C@@H]3[C@@H](O)[C@H]12 | · | ? | -21%
O=C(CNC(=S)NC(=O)c1ccccc1Br)c1ccccc1 | · | 18µM* | ·
O=c1[nH]cc(NCCNc2ncc(C(F)(F)F)cc2Cl)c(=O)[nH]1 | · | 8% | ·
O=C(Nc1ccc2c(c1)OCO2)c1ccc(Br)s1 | -25 | 1% | -23%
COc1ccc(C2=[N+](C)CCn3cccc32)c(OC)c1 | -30 | -3% | -5%
NC(=O)c1ccc[n+](CC(=O)c2ccc(Br)cc2)c1 | · | 9% | ·
Nc1nc(SCC(=O)Nc2ccccc2Sc2ccccc2)n[nH]1 | -111* | ? | -17%
Cc1cccc2cc(CNCc3ccccc3)c(Cl)nc12 | · | 3% | ·
Cc1ccccc1OCCNC(=O)/C=C/c1ccccc1 | 1 | ? | -10%
CCCCc1nc2c(c3c1C[C@H](C)OC3)CN(S(=O)(=O)c1ccc(Cl)c3nonc13)CC2 | · | ? | -2%
COc1ccc(NC(=O)CN2CCN(CC(=O)Nc3ccccc3F)CC2)cc1OC | -6 | 22µM* | -9%
CC(=O)Nc1ccc(S(=O)(=O)N2CCN(C)CC2)cc1 | 19 | -6% | -7%
COc1cc(NC(=S)N2CCN(C(c3ccccc3)c3ccccc3)CC2)cc(OC)c1 | 8 | 1% | -18%
CCOC(=O)N1CCN(C(=S)NCCOC)CC1 | 0 | 9% | -11%
O=C(NCCCCc1ccccc1)c1ccc(Br)o1 | 56 | -2% | 14µM*
c1ccc2nc3c(nc2c1)sc1nc2ccccc2n13 | -14 | 9% | -21%
COCCNC(=O)CN(Cc1ccc2c(c1)OCO2)C(=O)CCC(=O)Nc1nccs1 | 8 | 4% | 3%
COc1ccc(OC)c(N(CC(=O)Nc2cccc(C(F)(F)F)c2)S(C)(=O)=O)c1 | · | -4% | ·
O=C1CC(c2cccc(Cl)c2)CC(O)=C1C=NC1CCCC1 (configuration not stated) | -29 | -1% | -9%
O=C(c1cccs1)N1CCN(c2ccc(F)cc2)CC1 | -21 | 4% | -1%
CC(C)(C)C1CCc2sc(-c3nnc(CCl)o3)cc2C1 (configuration not stated) | · | 22µM* | ·
COc1ccc(/C=N/OCC(=O)N2CCCC2)c(OC)c1 | · | -15% | ·
CCCCc1nc2c(c3c1C[C@H](C)OC3)CN(C(=O)Nc1cccc(C#N)c1)CC2 | · | 23%[13.5 µM] | -4%
C=CCN(CC=C)S(=O)(=O)c1ccc(NC(=S)NC(=O)c2ccc(-c3ccccc3)cc2)cc1 | 21 | 3.2µM* | ?
COc1ccc(C2=CC(c3cc(OC)c(OC)c(OC)c3)NC(=S)N2)cc1 (configuration not stated) | -4 | -14% | -17%
SMILES | PNC assembly inh | ALDH1A1 block | HPGD inh
C=CCN(CC=C)S(=O)(=O)c1ccc(NC(=S)NC(=O)c2ccco2)cc1 | -18 | 22µM* | -14%
CCCn1c(-c2ccc(F)cc2)n[nH]c1=S | -121* | ? | ?
COc1ccc(Nc2oc(COc3ccc(OC)cc3)nc2C#N)cc1 | ? | -2% | ?
O=C(CSc1nc2ccccc2c(=O)[nH]1)c1ccccc1 | 365 | ? | 13µM*
COc1ccc(CCNC(=O)C2CCN(S(=O)(=O)c3cc(OC)ccc3OC)CC2)cc1 | -83* | ? | -3%
O=C(Cc1ccccc1)Nc1ccccc1CO | 8 | ? | 14µM*
Cc1ccc(C(=O)Nc2cc(=O)n(C)c(=O)n2C)o1 | 93 | 4% | -11%
c1ccc(N/N=C(\Cc2ncc[nH]2)c2ccccc2)cc1 | · | 7.1µM* | ·
COC(=O)N/N=C/c1ccc(-c2cc(Cl)ccc2Cl)o1 | ? | -3% | -13%
O=C(NCCN1CCOCC1)c1ccc(CS(=O)(=O)c2ccc(Cl)cc2)o1 | 36 | 3% | -4%
NC(CCC(=O)N[C@@H](CS)C(=O)NCC(=O)O)C(=O)O (some centres not stated) | · | 12% | -2%
Cc1ccc(C2CC(=O)Oc3cc(C)c(Br)c(C)c32)cc1 (configuration not stated) | · | 13% | -7%
COC(=O)C(Cc1ccc(O)cc1)NC(=O)C(CC(=O)OC(C)(C)C)NC(=O)OC(C)(C)C (configuration not stated) | · | -8% | ·
CN1CCN(C(=O)c2cnn3c(C(F)(F)F)cc(-c4cccs4)nc23)CC1 | -20 | ? | ?
Cc1csc2c(N(C)CCO)ncnc12 | · | -8% | ·
O=C(NCc1ccncc1)c1cc(C(=O)C2CC2)c[nH]1 | · | -6% | ·
C/C(=N\OCC(=O)NC(C)C)c1cccs1 | · | 0% | ·
O=c1c(-c2cccc(F)c2)nc2cncnc2n1Cc1ccccc1 | · | -3% | -19%
CC(C)Cn1cc(C(=O)N2CCOCC2)c2c3ccccc3n(C)c2c1=O | -12 | 10% | ·
COc1ccccc1N1CCN(CC(=O)c2ccc3ccn(C(C)=O)c3c2)CC1 | -11 | ? | -12%
O=C(Nc1ccc(F)cc1)Nc1ccccc1F | · | 14% | ·
Cc1cc(C)c(C#N)c(SCC(=O)c2ccccc2)n1 | · | 22µM* | ·
CN(C)c1ccc(C=Nc2ccccc2)cc1 | -12 | 0.89µM* | -16%
C/C(=N\NC(=S)NC1CCCCC1)c1ccccc1 | -100* | 0% | -10%
COc1ccc(-c2ccc(/C=C3/C(=N)N4C=CSC4=NC3=O)o2)c([N+](=O)[O-])c1 | ? | 7% | ?
SMILES | PNC assembly inh | ALDH1A1 block | HPGD inh
Cc1noc(C)c1COc1ccc(C(=O)NCCc2ccccn2)cc1 | · | 5% | ·
CCOc1nc(NCc2ccco2)nc(Nc2ccccc2F)n1 | ? | 8% | -14%
CCOC(=O)c1c(N)ssc1=S | ? | 3.2µM* | 25µM*
CCOC(=O)c1nn(-c2ccc(C)c(C)c2)c(=O)c2c(N)scc12 | ? | -3% | ·
COc1ccc(C)cc1N(CC(=O)Nc1ccc2c(c1)OCCO2)S(C)(=O)=O | · | 4% | ·
COc1cc(C(c2sc3nc(C)nn3c2O)N2CCC3(CC2)OCCO3)cc(OC)c1OC (configuration not stated) | -14 | 18µM* | -6%
O=C(CSc1nc2ccccc2s1)N1CCCCC1 | ? | 4.5µM* | 2.8µM*
CC1CCC2CC1C2(C)C (configuration not stated) | · | -3% | -4%
COC(=O)c1ccc(C(/C=C/[C@@H](C)C(=O)NCc2ccccc2)NC(=O)OCc2ccccc2)cc1 (some centres not stated) | · | 0% | -5%
Cc1ccc(S(=O)(=O)NC2=C(N3CCN(Cc4ccccc4)CC3)C(=O)c3ccccc3C2=O)cc1 | -19 | -1% | -11%
